Data taken from PubChem BioAssay AID624255 (Broad Institute, 2012).
Where “and” joins values, the source holds several entries; their conditions need not be identical. Identical values can stand only once. Among all 77,000 compounds or so, about 4,600 (6%) were called active. Roughly 1% stayed inconclusive and do not appear here.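 Rule for the calls: active = mean inhibition above about 93%, with at least 55% of replicates each passing it (limit read from the data, passing the limit was not always enough); inconclusive = only one of those two conditions holds; inactive = neither condition holds.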 This excerpt belongs to a sample that is enriched for actives.

Assay: T. cruzi intracellular proliferation inhibitors, primary screen, cell-based, beta-gal Tulahuen parasites, NIH3T3 host, luminescence (AID 624255)
Settings: T. cruzi beta-gal in NIH3T3, GalScreen luminescence, 90 h; at 8.34 µM; hits give high values

Q: For `COc1ccc(NC(=O)N(C)C[C@H]2Oc3cc(-c4ccncc4)ccc3S(=O)(=O)N([C@H](C)CO)C[C@H]2C)cc1`, which inhibition is on record?
A: The inhibition was 70.2% (inactive).

Q: With `C[C@H]1CN([C@@H](C)CO)C(=O)c2cc(C#Cc3ccccc3F)cnc2O[C@@H]1CN(C)C(=O)C1CC1` as the compound, how does the inhibition read?
A: The inhibition was -11.1% (inactive).

Q: Which inhibition does the source give for `CC=Cc1ccc2n(c1=O)C[C@@H]1[C@@H](CO)[C@H](C(=O)N[C@@H](C)c3ccccc3)[C@H]2N1Cc1ccncc1` (mixture of isomers) here?
A: Its inhibition is 25.6% (inactive).

Q: For `CCCN1C[C@H](C)[C@H](OC)CN(C)C(=O)c2cc(NC(=O)C3CCOCC3)ccc2OC[C@@H]1C`, which inhibition is on record?
A: Its inhibition is -22.2% (inactive).

Q: With `Cc1ccc(S(=O)(=O)N(C)C[C@@H]2Oc3ncc(-c4cc5ccccc5o4)cc3C(=O)N([C@H](C)CO)C[C@@H]2C)cc1` as the compound, how does the inhibition read?
A: The inhibition was 117% (active).

Q: Which inhibition does the source give for `O=C(Nc1ccc(F)cc1)N[C@H]1CC[C@H](CCn2cc(-c3ccc(F)cc3)nn2)O[C@@H]1CO` here?
A: The inhibition was -16.9% (inactive).

Q: With `CN(C)C(=O)[C@H]1[C@H](CO)[C@H]2Cn3c(ccc(-c4ccc(F)cc4)c3=O)[C@H]2N1C(=O)c1ccccn1` as the compound, how does the inhibition read?
A: Its inhibition is 32.7% (inactive).

Q: For `Cc1ccc(S(=O)(=O)Nc2ccc3c(c2)C(=O)N([C@@H](C)CO)C[C@@H](C)[C@H](CN(C)C(=O)NC(C)C)OCCCC[C@H](C)O3)cc1`, which inhibition is on record?
A: The inhibition was 46% (inactive).

Q: Which inhibition does the source give for `CN1[C@H](C(=O)N2CCc3ccccc3C2)[C@@H](CO)[C@@H]2Cn3c(ccc(-c4cncnc4)c3=O)[C@@H]21` here?
A: The inhibition was 79.8% (inactive).

Q: For `COc1ccc(-c2ccc3c(c2)[C@H]2[C@H](CCN2C(=O)c2ccc4c(c2)OCO4)[C@@H](CO)N3)cc1`, which inhibition is on record?
A: The inhibition was 13.9% (inactive).

Q: Which inhibition does the source give for `C[C@H](O)C#Cc1cnc2c(c1)C(=O)N([C@H](C)CO)C[C@H](C)[C@@H](CN(C)C(=O)Nc1ccc(F)cc1)O2` here?
A: The inhibition was 41% (inactive).

Q: For `CN(C)CCCNC(=O)C[C@H]1CC[C@H]2[C@@H](COC[C@H](O)CN2C(=O)c2ccncc2)O1`, which inhibition is on record?
A: The inhibition was -84.6% (inactive).

Q: For `CCCC#Cc1ccc2c(c1)O[C@@H](CN(C)C(=O)CC)[C@@H](C)CN([C@H](C)CO)S2(=O)=O`, which inhibition is on record?
A: The inhibition was 67% (inactive).

Q: Which inhibition does the source give for `OC[C@@H]1[C@H](c2ccc(C#CC3CC3)cc2)[C@@H]2CN(CCC(F)(F)F)CCCCN12` here?
A: Its inhibition is 99.5% (active).

Q: Which inhibition does the source give for `Cc1ccc(S(=O)(=O)N2C[C@H](O)COC[C@@H]3O[C@@H](CC(=O)NCC4CCCCC4)CC[C@H]32)cc1` here?
A: The inhibition was 5.15% (inactive).

Q: For `Cc1noc(C)c1NC(=O)N(C)C[C@@H]1OCCCC[C@H](C)Oc2ccc(NS(=O)(=O)c3c(C)noc3C)cc2C(=O)N([C@@H](C)CO)C[C@@H]1C`, which inhibition is on record?
A: The inhibition was -9.2% (inactive).

Q: With `COC(=O)C[C@H]1C[C@@H]2c3cc(NC(=O)Nc4ccccc4)ccc3O[C@@H]2[C@@H](CO)O1` as the compound, how does the inhibition read?
A: Its inhibition is 57.1% (inactive).

Q: Which inhibition does the source give for `C[C@@H]1CCCCO[C@@H](CN(C)S(=O)(=O)c2ccc(F)cc2)[C@@H](C)CN([C@@H](C)CO)C(=O)c2cc(NC(=O)Nc3ccc(F)cc3)ccc2O1` here?
A: Its inhibition is 55.8% (inactive).

Q: With `CC(=O)N(C)C[C@H]1Oc2ncc(C#Cc3ccccn3)cc2C(=O)N([C@H](C)CO)C[C@@H]1C` as the compound, how does the inhibition read?
A: The inhibition was 57.3% (inactive).

Q: Which inhibition does the source give for `O=C(NCC1CCCCC1)[C@H]1[C@H](CO)[C@H]2Cn3c(cccc3=O)[C@H]2N1C(=O)CC1CC1` here?
A: Its inhibition is 101% (active).

Q: With `CC(=O)N1[C@H](CO)[C@H]2c3ccccc3N(C(=O)c3ccc(F)cc3)C[C@H]21` as the compound, how does the inhibition read?
A: The inhibition was 14.7% (inactive).

Q: For `COc1ccc(S(=O)(=O)N(C)C[C@@H]2OCCCC[C@H](C)Oc3ccc(NC(=O)NC4CCCCC4)cc3C(=O)N([C@H](C)CO)C[C@H]2C)cc1`, which inhibition is on record?
A: The inhibition was 94% (inactive).

Q: For `O=C(N[C@@H]1CC[C@H](CCn2cc(-c3ccccc3)nn2)O[C@H]1CO)c1cnccn1`, which inhibition is on record?
A: The inhibition was 20.6% (inactive).

Q: Which inhibition does the source give for `COc1ccccc1C#Cc1ccc([C@@H]2[C@H](CO)N3CCCCN(C(=O)C4CCCC4)C[C@@H]23)cc1` here?
A: The inhibition was 109% (active).

Q: With `O=C(Nc1cc(Cl)cc(Cl)c1)N[C@@H]1CC[C@H](CCNS(=O)(=O)c2cccc(F)c2)O[C@H]1CO` as the compound, how does the inhibition read?
A: Its inhibition is 17.2% (inactive).

Q: With `COc1ccccc1C#Cc1ccc([C@H]2[C@H](CO)N3CCCCN(C(=O)C4CCC4)C[C@@H]23)cc1` as the compound, how does the inhibition read?
A: Its inhibition is 109% (active).

Q: With `CC(C)C#Cc1ccc2c(c1)O[C@H](CN(C)Cc1ccccc1)[C@H](C)CN([C@@H](C)CO)S2(=O)=O` as the compound, how does the inhibition read?
A: The inhibition was 111% (active).

Q: For `O=C(Cc1ccccc1)N1CC[C@@H]2[C@H](CO)Nc3ccc(-c4ccccc4)cc3[C@@H]21`, which inhibition is on record?
A: The inhibition was 81.9% (inactive).

Q: For `C[C@H](O)C#Cc1ccc2c(c1)O[C@H](CN(C)C(=O)C1CC1)[C@@H](C)CN([C@H](C)CO)S2(=O)=O`, which inhibition is on record?
A: The inhibition was 13.9% (inactive).

Q: With `Cc1cccc(-c2ccc([C@@H]3[C@H](CO)N4CCCCN(Cc5ccncc5)C[C@@H]34)cc2)c1` as the compound, how does the inhibition read?
A: The inhibition was 92% (inactive).

Q: With `CN1C[C@@H]2[C@H](c3ccccc31)[C@H](CO)N2C(=O)Nc1ccc(F)cc1` as the compound, how does the inhibition read?
A: The inhibition was 15.1% (inactive).

Q: With `COc1ccc(S(=O)(=O)N(C)C[C@H]2OCCCC[C@H](C)Oc3ccc(NS(=O)(=O)c4ccc(F)cc4)cc3C(=O)N([C@@H](C)CO)C[C@@H]2C)cc1` as the compound, how does the inhibition read?
A: The inhibition was 108% (active).

Q: With `CN1CCN(C(=O)C[C@H]2C[C@@H]3c4cc(NC(=O)Nc5ccc(C(F)(F)F)cc5)ccc4O[C@@H]3[C@H](CO)O2)CC1` as the compound, how does the inhibition read?
A: The inhibition was -59.1% (inactive).

Q: For `C[C@H]1CCCCO[C@@H](CN(C)C(=O)Cc2ccccc2)[C@@H](C)CN([C@@H](C)CO)C(=O)c2cc(NC(=O)c3ccccc3)ccc2O1`, which inhibition is on record?
A: The inhibition was 33.7% (inactive).

Q: With `COc1ccc(S(=O)(=O)N2CC[C@H]3[C@@H](CO)N(C)c4ccc(C#Cc5ccccc5OC)cc4[C@H]32)cc1` as the compound, how does the inhibition read?
A: Its inhibition is 52% (inactive).

Q: With `Cc1ccc(S(=O)(=O)N(C)C[C@H]2OCc3ccccc3-c3ccccc3C(=O)N([C@@H](C)CO)C[C@@H]2C)cc1` as the compound, how does the inhibition read?
A: The inhibition was 81.8% (inactive).

Q: Which inhibition does the source give for `COc1ccc(-c2cnc3c(c2)C(=O)N([C@H](C)CO)C[C@@H](C)[C@H](CN(C)Cc2ccccc2)O3)cc1` here?
A: Its inhibition is 19.2% (inactive) and 75.6% (inactive).

Q: With `CC=Cc1ccc2n(c1=O)C[C@@H]1[C@@H](CO)[C@H](C(=O)N(C)C)[C@H]2N1CCc1ccccc1` (mixture of isomers) as the compound, how does the inhibition read?
A: The inhibition was 37% (inactive).

Q: Which inhibition does the source give for `O=S(=O)(Cc1ccccc1)N1CCCCN2[C@@H](CO)[C@H](c3ccc(-c4cccnc4)cc3)[C@@H]2C1` here?
A: The inhibition was 106% (active).

Q: With `C[C@@H]1CN([C@@H](C)CO)C(=O)c2cc(-c3ccc(F)cc3)cnc2O[C@H]1CN(C)C(=O)c1ccncc1` as the compound, how does the inhibition read?
A: The inhibition was 64.3% (inactive).

Q: With `CCCC#Cc1cnc2c(c1)C(=O)N([C@H](C)CO)C[C@@H](C)[C@@H](CN(C)C(=O)Nc1ccccc1F)O2` as the compound, how does the inhibition read?
A: Its inhibition is 11.2% (inactive).

Q: With `Cc1ccc(S(=O)(=O)N(C)C[C@@H]2OCCCC[C@@H](C)Oc3ccc(NS(=O)(=O)c4ccc(F)cc4)cc3C(=O)N([C@H](C)CO)C[C@H]2C)cc1` as the compound, how does the inhibition read?
A: The inhibition was 110% (active).

Q: Which inhibition does the source give for `C[C@H]1CN([C@@H](C)CO)C(=O)c2cc(C#CC(C)(C)O)cnc2O[C@H]1CN(C)C(=O)CC1CC1` here?
A: Its inhibition is -14.6% (inactive).

Q: Which inhibition does the source give for `C[C@@H]1CN([C@@H](C)CO)C(=O)c2cc(-c3cncnc3)cnc2O[C@@H]1CN(C)C(=O)c1ccccc1F` here?
A: The inhibition was 92.3% (inactive).
